This is an account of results in PubChem BioAssay AID686915 (National Center for Advancing Translational Sciences (NCATS), 2013).

“And” between values parts separate entries of the source, which are not always exact repeats. Identical values can stand only once. Inconclusive results are not listed. Entries that show only a call come without a potency. The source made the active and inactive calls. Calls come from the whole dose curve; as a rule, active = well fitted inhibition curve with a large enough effect; inconclusive = small, poorly fitted or top-dose-only effect; inactive = no such curve, though single readings can be large or run the other way.

This experiment can be described thus: qHTS screen for inhibitors of ELG1-dependent DNA repair in human embryonic kidney (HEK293T) cells expressing luciferase-tagged ELG1: MMS Stimulated Assay for probe SAR. The conditions noted are these: HEK293T ELG1-luciferase reporter, 16 h; series mostly up to 46.1 µM. An excerpt:
Cancer cells divide rapidly compared to normal cells in the body. During cell division, cancer cells need to duplicate their genome by DNA replication. The failure of genome duplication leads to cancer cells' death. Therefore, inhibitors of DNA replication could specifically kill cancer cells. Based on this concept, many chemotherapeutic agents were developed and have been used to treat cancer patients. However, there are a limited number of agents available in the clinical setting, and some of those that do exist have low efficacy and severe side effects. Therefore, if we can find the compounds that effectively block DNA replication either by directly damaging DNA or by inhibiting other cellular mechanisms, the options for cancer treatment will be broadened. With this in mind, we developed a quantitative high-throughput ELG1-luciferase reporter gene assay. Small molecules that specifically block ELG1 function in response to DNA damage can be identified by monitoring the suppression of luciferase activity. Since ELG1 defines a pathway for repairing DNA damage, agents blocking ELG1 function can be used to sensitize cancer cells to chemotherapeutic agents whose mechanism of action involves the induction of DNA damage. NIH Molecular Libraries Probe Production Network [MLPCN] NIH Chemical Genomics Center [NCGC] MLPCN Grant: R03 MH092164 Assay Provider: Kyungjae Myung, NHGRI, NIH
ELG1-luc HEK293T cells will be seeded in 1536-well plates at a density of 2,000 cells / well. Approximately 5 hours after plating, compounds will be added to the plate by pin tool transfer and MMS will be added by FRD dispenser (final concentration of MMS = 10 µM). 16 hours following the addition of the compounds, luciferase activity will be measured using Amplight reagent.
In general terms: qHTS replaces the single test concentration by a dilution series.
Take `CSc1ccccc1-c1ccc(Nc2nc(-c3ccncc3)nc3ccccc23)cc1F`: the Potency was 18.7 µM (active).
The same measure for `N#Cc1cc(-c2nc(Nc3ccc(F)c(F)c3)c3ccccc3n2)ccn1`: “inactive”; for `COc1ccc(-c2nc(Nc3ccc(F)c(F)c3)c3ccccc3n2)cc1`: “inactive”.
`CCOC(=O)c1ccc2c(c1)c(C(C)=O)c(C)n2-c1ccc(OC)cc1`: the Potency result is “inactive”.
Turning to `Fc1ccc(Nc2nc(-c3ccncc3)nc3ccccc23)cc1F`, the Potency entry was “inactive”.
The same measure for `COc1cc(Nc2nc(-c3ccncc3)nc3ccccc23)ccc1NS(C)(=O)=O`: “inactive”.
As to `Nc1cc(-c2nc(Nc3ccc(F)c(F)c3)c3ccccc3n2)ccn1`, the Potency entry was “inactive”.
As for `Cc1noc(C)c1-c1ccc(Nc2nc(-c3ccncc3)nc3ccccc23)cc1F`, the Potency is 18.7 µM (active).
In the case of `Fc1cc(Nc2nc(-c3ccncc3)nc3ccccc23)ccc1-c1cc(F)c(F)c(F)c1` it was “inactive”.
In the case of `Fc1ccc(-c2nc(-c3ccncc3)nc3ccccc23)cc1F`, the Potency entry is “inactive”.
Consider `Fc1cccc(-c2ccc(Nc3nc(-c4ccncc4)nc4ccccc34)cc2F)c1`, for which the Potency entry was “inactive”.
Take `COc1cc(Nc2nc(-c3ccncc3)nc3ccccc23)ccc1F`: the Potency is 23.5 µM (active) and 20.9 µM (active).
